In PubChem BioAssay (EPA / NIEHS):
Several values for one entry are separate records, joined by “and”; a condition that tells them apart may be missing. Identical values can stand only once. Results filed as inconclusive are left out. More than one record can exist for a structure, and the calls need not agree. Activity calls are given as the source filed them. The calls were made as follows, unless noted: active = hit-call score of the fitted dose curve at least 0.9, where 1 is the maximum; inactive = score below 0.9.

What was measured:
[1] = target: Glucocorticoid receptor (Homo sapiens) (UniProt P04150); assay: ATG_GR_TRANS: Attagene TRANS-FACTORIAL HepG2 Assay for human Glucocorticoid Receptor (GR) (AID 2282978; active = hit-call score of the fitted dose curve at least 0.9, where 1 is the maximum;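 also: activators score as hits since higher reporter transcript over DMSO is fitted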); details: HepG2 Attagene TRANS GR reporter, mRNA transcription
Glucocorticoid receptor (Homo sapiens), sequence (P04150 whole entry, looked up, the tested form may be a part): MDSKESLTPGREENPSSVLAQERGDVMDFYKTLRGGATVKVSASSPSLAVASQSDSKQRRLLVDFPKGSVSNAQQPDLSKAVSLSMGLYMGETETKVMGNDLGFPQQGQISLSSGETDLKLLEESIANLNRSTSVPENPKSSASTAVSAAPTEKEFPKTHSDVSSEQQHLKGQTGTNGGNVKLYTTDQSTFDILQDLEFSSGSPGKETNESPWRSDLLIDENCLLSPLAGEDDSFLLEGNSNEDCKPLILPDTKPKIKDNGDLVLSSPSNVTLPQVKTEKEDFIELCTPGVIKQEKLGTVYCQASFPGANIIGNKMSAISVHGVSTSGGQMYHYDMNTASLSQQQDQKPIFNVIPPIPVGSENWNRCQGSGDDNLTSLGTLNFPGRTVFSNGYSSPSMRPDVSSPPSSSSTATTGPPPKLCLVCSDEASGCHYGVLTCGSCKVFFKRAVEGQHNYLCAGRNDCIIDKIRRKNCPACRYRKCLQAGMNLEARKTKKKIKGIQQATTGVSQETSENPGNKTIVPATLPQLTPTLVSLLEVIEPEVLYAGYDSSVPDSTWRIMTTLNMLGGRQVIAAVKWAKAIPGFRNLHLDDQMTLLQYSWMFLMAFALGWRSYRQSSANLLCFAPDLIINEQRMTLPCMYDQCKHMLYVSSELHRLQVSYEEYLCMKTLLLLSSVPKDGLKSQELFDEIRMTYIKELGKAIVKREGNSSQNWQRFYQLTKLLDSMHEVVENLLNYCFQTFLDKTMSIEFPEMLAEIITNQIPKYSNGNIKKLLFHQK
In short: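 Transient MRTU transfection of HepG2 (GAL4-UAS reporters, exogenous NR-GAL4 chimeras), 24 h dosing. Readout: reporter transcript via RT-PCR + capillary electrophoresis fluorescence. Positive direction vs DMSO baseline.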

[2] = target: Oxysterols receptor LXR-alpha (Homo sapiens) (UniProt Q13133); assay: ATG_LXRa_TRANS: Attagene TRANS-FACTORIAL HepG2 Assay for human Liver X Receptor alpha (LXRa) (AID 2282980; active = hit-call score of the fitted dose curve at least 0.9, where 1 is the maximum); details: HepG2 Attagene TRANS reporter, LXRa transactivation
Oxysterols receptor LXR-alpha (Homo sapiens), sequence (Q13133 whole entry, looked up, the tested form may be a part): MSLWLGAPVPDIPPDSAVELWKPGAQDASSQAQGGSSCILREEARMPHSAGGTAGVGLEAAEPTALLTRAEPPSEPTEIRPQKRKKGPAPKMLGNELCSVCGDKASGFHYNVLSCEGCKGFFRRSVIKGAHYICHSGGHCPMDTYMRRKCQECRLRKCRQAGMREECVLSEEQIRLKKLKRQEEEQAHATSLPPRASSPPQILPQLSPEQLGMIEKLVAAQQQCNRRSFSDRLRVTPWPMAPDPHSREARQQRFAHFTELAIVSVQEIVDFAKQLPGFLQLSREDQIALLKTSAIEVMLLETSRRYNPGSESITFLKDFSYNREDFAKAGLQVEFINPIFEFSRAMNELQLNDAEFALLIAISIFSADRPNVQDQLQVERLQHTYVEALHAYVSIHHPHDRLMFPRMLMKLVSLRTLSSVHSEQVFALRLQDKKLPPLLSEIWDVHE
In short: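 In this multiplexed TRANS system, compounds act on HepG2 cells carrying GAL4-UAS reporter units and a receptor-GAL4 fusion for 24 h. Induced reporter RNA is amplified, fluorescently labelled and sized by capillary electrophoresis, with DMSO as baseline.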

[3] = target: Oxysterols receptor LXR-beta (Homo sapiens) (UniProt P55055); assay: ATG_LXRb_TRANS: Attagene TRANS-FACTORIAL HepG2 Assay for human Liver X Receptor beta (LXRb) (AID 2282981; active = hit-call score of the fitted dose curve at least 0.9, where 1 is the maximum); details: HepG2 Attagene TRANS GAL4-LXRb reporter, mRNA
Oxysterols receptor LXR-beta (Homo sapiens), sequence (P55055 whole entry, looked up, the tested form may be a part): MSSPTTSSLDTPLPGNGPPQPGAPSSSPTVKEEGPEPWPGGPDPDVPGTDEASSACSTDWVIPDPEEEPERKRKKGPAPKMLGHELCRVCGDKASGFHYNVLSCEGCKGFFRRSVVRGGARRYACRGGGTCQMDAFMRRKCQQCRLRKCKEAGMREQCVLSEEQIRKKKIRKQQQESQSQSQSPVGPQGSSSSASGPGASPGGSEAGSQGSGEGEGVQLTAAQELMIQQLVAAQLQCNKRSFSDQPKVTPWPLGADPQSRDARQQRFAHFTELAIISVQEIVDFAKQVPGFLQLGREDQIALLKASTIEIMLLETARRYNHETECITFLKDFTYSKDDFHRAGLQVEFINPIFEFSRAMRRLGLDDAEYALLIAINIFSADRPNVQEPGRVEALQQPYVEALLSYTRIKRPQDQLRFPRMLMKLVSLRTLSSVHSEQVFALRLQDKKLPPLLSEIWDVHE
In short: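 Gain-of-signal mRNA reporter endpoint, DMSO as negative control. Transiently transfected HepG2 cells carrying the NR-Gal4 chimera and GAL4-UAS reporter units were treated 24 h; transcripts quantified by RT-PCR and capillary electrophoresis fluorescence.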

[4] = target: Hepatocyte nuclear factor 4-alpha (Homo sapiens) (UniProt P41235); assay: ATG_HNF4a_TRANS: Attagene TRANS-FACTORIAL HepG2 Assay for human Hepatocyte Nuclear Factor 4 alpha (HNF4a) (AID 2282982; active = hit-call score of the fitted dose curve at least 0.9, where 1 is the maximum); details: HepG2 HNF4a transactivation reporter, mRNA readout
Hepatocyte nuclear factor 4-alpha (Homo sapiens), sequence (P41235 whole entry, looked up, the tested form may be a part): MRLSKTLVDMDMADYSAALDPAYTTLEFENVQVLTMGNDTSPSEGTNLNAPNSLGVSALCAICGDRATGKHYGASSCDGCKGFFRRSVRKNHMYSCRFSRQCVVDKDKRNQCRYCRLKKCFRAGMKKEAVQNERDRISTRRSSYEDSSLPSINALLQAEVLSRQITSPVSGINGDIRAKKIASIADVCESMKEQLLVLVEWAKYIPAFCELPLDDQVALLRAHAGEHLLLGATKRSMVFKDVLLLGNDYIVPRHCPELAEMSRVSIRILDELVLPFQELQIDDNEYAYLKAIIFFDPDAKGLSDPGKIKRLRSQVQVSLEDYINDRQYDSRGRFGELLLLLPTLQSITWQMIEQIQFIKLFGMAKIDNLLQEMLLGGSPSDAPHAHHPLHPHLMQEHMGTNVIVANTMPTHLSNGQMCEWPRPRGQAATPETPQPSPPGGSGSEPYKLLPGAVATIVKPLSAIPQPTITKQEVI
In short: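 Gain-of-signal mRNA induction, relative to DMSO vehicle, was read after 24 h compound treatment of HepG2 cells bearing transfected GAL4-UAS reporters. Detection used RT-PCR, 6-FAM primer extension and capillary electrophoresis.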

[5] = ATG_M_06_TRANS: Attagene TRANS-FACTORIAL HepG2 Assay for M06 Transcription Factor (Internal Marker) (AID 2282983; active = hit-call score of the fitted dose curve at least 0.9, where 1 is the maximum); details: HepG2 Attagene TRANS M06 internal marker reporter
In short: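 Internal-marker background readout from a multiplexed TRANS reporter system in HepG2; 24 h dosing; mRNA induction quantified by RT-PCR plus capillary electrophoresis fluorescence; DMSO as negative control and baseline.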

[6] = target: Nuclear receptor subfamily 4 group A member 2 (Homo sapiens) (UniProt P43354); assay: ATG_NURR1_TRANS: Attagene TRANS-FACTORIAL HepG2 Assay for human Nuclear Receptor Related Protein 1 (NURR1) (AID 2282985; active = hit-call score of the fitted dose curve at least 0.9, where 1 is the maximum); details: HepG2 Attagene TRANS reporter, mRNA readout
Nuclear receptor subfamily 4 group A member 2 (Homo sapiens), sequence (P43354 whole entry, looked up): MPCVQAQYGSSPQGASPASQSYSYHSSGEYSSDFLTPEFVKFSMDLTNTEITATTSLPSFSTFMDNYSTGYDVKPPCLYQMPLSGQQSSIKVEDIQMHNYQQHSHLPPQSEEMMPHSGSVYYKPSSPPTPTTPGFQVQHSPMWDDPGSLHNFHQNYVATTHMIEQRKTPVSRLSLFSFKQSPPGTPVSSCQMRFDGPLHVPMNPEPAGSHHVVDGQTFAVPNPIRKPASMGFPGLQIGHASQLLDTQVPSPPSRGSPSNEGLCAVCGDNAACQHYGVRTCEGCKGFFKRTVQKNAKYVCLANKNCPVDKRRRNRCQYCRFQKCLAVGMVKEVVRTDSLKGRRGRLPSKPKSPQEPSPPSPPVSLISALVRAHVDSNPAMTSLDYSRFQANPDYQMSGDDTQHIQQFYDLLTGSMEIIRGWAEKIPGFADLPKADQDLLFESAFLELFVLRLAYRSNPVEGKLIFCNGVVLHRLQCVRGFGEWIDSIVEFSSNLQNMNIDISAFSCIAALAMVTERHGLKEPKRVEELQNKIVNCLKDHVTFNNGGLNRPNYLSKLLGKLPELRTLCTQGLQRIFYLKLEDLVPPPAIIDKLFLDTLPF
In short: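 HepG2 / transient MRTU transfection / 24 h compound exposure / RT-PCR + CE fluorescence of reporter mRNA / gain-of-signal vs DMSO.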

[7] = target: Transcriptional activator Myb (Homo sapiens) (UniProt P10242); assay: ATG_Myb_CIS: Attagene CIS-FACTORIAL HepG2 Assay for human Myeloblastosis (Myb) Proto-Oncogene Transcription Factor (AID 2282986); details: HepG2 Attagene CIS-FACTORIAL Myb reporter transcription; actives raise or lower the signal
Transcriptional activator Myb (Homo sapiens), sequence (P10242 whole entry, looked up): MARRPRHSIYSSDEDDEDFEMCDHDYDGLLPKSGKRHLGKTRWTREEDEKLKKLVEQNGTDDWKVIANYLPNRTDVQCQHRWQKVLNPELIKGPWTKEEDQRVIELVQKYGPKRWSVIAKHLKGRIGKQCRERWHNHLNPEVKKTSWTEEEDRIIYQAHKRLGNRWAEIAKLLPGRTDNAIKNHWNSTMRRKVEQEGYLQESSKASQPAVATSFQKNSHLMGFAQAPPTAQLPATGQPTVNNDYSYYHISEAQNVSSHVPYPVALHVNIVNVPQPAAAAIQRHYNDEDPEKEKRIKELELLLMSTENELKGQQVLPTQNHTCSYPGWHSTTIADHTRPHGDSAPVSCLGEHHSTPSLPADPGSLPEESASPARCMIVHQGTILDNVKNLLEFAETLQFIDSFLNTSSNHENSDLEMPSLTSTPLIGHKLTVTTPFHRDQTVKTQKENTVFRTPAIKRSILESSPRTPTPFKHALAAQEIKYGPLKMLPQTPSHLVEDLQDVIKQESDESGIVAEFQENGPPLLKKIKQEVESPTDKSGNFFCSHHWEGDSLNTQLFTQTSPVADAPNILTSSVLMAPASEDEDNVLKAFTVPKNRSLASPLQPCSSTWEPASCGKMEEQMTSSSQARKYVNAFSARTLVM
In short: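 HepG2, transient MRTU transfection (cis-element promoters, endogenous TF activity), 24 h compound exposure. Readout: reporter mRNA via RT-PCR, 6-FAM labeling, HpaI digest, capillary electrophoresis. Gain/loss fit vs DMSO.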

[8] = target: Nuclear respiratory factor 1 (Homo sapiens) (UniProt Q16656); assay: ATG_NRF1_CIS: Attagene CIS-FACTORIAL HepG2 Assay for human Nuclear Respiratory Factor 1 (NRF1) Orphan Gene (AID 2282987); details: HepG2 NRF1 cis-element reporter, Attagene multiplex; actives raise or lower the signal
Nuclear respiratory factor 1 (Homo sapiens), sequence (Q16656 whole entry, looked up): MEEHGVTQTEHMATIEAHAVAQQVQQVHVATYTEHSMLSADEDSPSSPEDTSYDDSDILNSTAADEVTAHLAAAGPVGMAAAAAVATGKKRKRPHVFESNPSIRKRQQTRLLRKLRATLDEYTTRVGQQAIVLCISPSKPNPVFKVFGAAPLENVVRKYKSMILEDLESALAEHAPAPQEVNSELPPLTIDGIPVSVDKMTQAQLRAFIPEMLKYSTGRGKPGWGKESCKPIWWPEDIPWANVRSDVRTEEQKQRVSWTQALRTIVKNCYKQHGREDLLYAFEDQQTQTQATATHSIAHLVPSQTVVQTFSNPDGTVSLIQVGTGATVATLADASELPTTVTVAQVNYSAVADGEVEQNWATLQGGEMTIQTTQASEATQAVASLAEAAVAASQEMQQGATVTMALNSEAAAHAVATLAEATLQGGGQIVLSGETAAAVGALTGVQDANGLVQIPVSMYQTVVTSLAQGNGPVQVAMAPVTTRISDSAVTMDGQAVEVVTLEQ
In short: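 Endogenous NRF1-driven reporter transcription measured in transiently transfected human HepG2 liver cells. Readout: reporter mRNA by RT-PCR and capillary electrophoresis with fluorescence detection, 24 h post-dosing. Gain or loss of signal fitted relative to DMSO baseline.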

[9] = ATG_NFI_CIS: Attagene CIS-FACTORIAL HepG2 Assay for human Nuclear Factor I (NFI) (AID 2282989); details: HepG2 cis-regulatory reporter, NFI response element transcription; actives raise or lower the signal
In short: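 Transfected HepG2 liver cells, exposed 24 h, supplied total RNA for oligo(dT) reverse transcription and reporter-specific PCR. Labelled, HpaI-cut fragments were sized by capillary electrophoresis; DMSO set the baseline for bidirectional fitting.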

[10] = target: Myc proto-oncogene protein (Homo sapiens) (UniProt P01106); assay: ATG_Myc_CIS: Attagene CIS-FACTORIAL HepG2 Assay for human Myelocytomatosis (Myc) Proto-Oncogene Transcription Factor (AID 2282990); details: HepG2, Attagene cis-reporter transcription factor activity; actives raise or lower the signal
In short: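 Transiently transfected HepG2 cells bearing cis-promoter reporter units for endogenous transcription factors; 24 h exposure. Reporter mRNA measured by RT-PCR, 6-FAM primer extension, HpaI cut and capillary electrophoresis; bidirectional fit relative to DMSO.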

[11] = ATG_NRF2_ARE_CIS: Attagene CIS-FACTORIAL HepG2 Assay for human Nuclear Factor Erythroid 2 Related Factor 2 (NFR2) response to Antioxidant Response Elements (ARE) (AID 2282992); details: HepG2 Attagene ARE/NRF2 reporter, transcription factor activity; actives raise or lower the signal
In short: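 HepG2 cells transiently transfected with multiplexed cis-element reporter constructs, 24 h after chemical dosing; reporter mRNA quantified by RT-PCR, fluorescent primer extension, HpaI digestion and capillary electrophoresis. Bidirectional fit relative to DMSO.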

[12] = target: Cellular tumor antigen p53 (Homo sapiens) (UniProt P04637); assay: ATG_p53_CIS: Attagene CIS-FACTORIAL HepG2 Assay for human p53 Transcription Factor (AID 2282994); details: HepG2 p53 cis-element reporter, Attagene mRNA; actives raise or lower the signal
Cellular tumor antigen p53 (Homo sapiens), sequence (P04637 whole entry, looked up): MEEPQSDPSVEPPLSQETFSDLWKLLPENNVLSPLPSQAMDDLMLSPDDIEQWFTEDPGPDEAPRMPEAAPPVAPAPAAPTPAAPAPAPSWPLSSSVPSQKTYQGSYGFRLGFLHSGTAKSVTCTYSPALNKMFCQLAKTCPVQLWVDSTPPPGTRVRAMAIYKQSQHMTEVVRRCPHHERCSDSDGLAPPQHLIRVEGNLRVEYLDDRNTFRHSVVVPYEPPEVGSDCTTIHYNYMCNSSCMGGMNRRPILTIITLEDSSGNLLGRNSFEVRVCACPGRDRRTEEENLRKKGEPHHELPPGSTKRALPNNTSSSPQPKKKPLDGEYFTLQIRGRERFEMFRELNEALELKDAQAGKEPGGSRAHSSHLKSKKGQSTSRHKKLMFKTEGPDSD
In short: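 HepG2 cells transiently transfected with cis-regulated multiple reporter transcription units, dosed 24 h. Reporter mRNA measured by RT-PCR, 6-FAM primer extension, HpaI digestion and capillary electrophoresis; bidirectional fit relative to DMSO.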

[13] = BSK_3C_TissueFactor: BioMAP Diversity Plus: 3C Assay for Tissue Factor Biomarker Activity (AID 2282997); details: BioMAP 3C HUVEC, tissue factor biomarker readout; actives raise or lower the signal
In short: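 Endothelial monolayers (human umbilical vein, primary) are dosed, incubated 24 h, and assayed for Tissue Factor by ELISA; DMSO serves as negative control for bidirectional fitting.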

[14] = BSK_3C_uPAR: BioMAP Diversity Plus: 3C Assay for Urokinase-type plasminogen activator receptor (uPAR) Biomarker Activity (AID 2282998); details: BioMAP 3C HUVEC, uPAR biomarker ELISA; actives raise or lower the signal
In short: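 In this endothelial cell-based assay, human umbilical vein primary cells were treated with chemicals and harvested at 24 h. uPAR was quantified using ELISA, with gains or losses fitted relative to DMSO controls.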

[15] = BSK_3C_VCAM1: BioMAP Diversity Plus: 3C Assay for Vascular cell adhesion molecule 1 (VCAM1) Biomarker Activity (AID 2282999); details: BioMAP 3C HUVEC, VCAM1 ELISA, cytokine-stimulated; actives raise or lower the signal
In short: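 Human umbilical vein endothelial cells (3C system), biomarker read by ELISA 24 h after dosing; bidirectional fit against DMSO baseline. Cytotoxicity tracked by SRB total-protein staining in parallel cultures at biomarker time.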

[16] = ATG_NF_kB_CIS: Attagene CIS-FACTORIAL HepG2 Assay for human Nuclear Factor Kappa B (NF-kB) (AID 2282991); details: HepG2 Attagene cis-factorial NF-kB reporter mRNA; actives raise or lower the signal
In short: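 Read-out: reporter transcript levels quantified by RT-PCR plus capillary electrophoresis of 6-FAM-labelled, HpaI-cut fragments. Transfected HepG2 cells, 24 h compound exposure, endogenous NF-kB-driven cis element; gain or loss scored versus DMSO.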

[17] = ATG_Oct_MLP_CIS: Attagene CIS-FACTORIAL HepG2 Assay for human Octamer-Binding Transcription Factor (Oct) (AID 2282993); details: HepG2 Attagene cis-factorial Oct reporter, mRNA; actives raise or lower the signal
In short: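 Using HepG2 cells bearing transfected cis-reporter constructs, mRNA induction was read after 24 h by fluorescent RT-PCR and capillary electrophoresis, with DMSO defining baseline for gain- or loss-of-signal fits.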

[18] = target: Estrogen-related receptor gamma (Homo sapiens) (UniProt P62508); assay: ATG_ERRg_TRANS: Attagene TRANS-FACTORIAL HepG2 Assay for human Estrogen-Related Receptor gamma (ERRg) (AID 2282977; active = hit-call score of the fitted dose curve at least 0.9, where 1 is the maximum;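 also: hits increase reporter signal over DMSO so potencies reflect activators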); details: HepG2 Attagene TRANS reporter, ERRg transactivation
In short: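 Transient HepG2 transfectants, 24 h compound exposure, GAL4-UAS reporter mRNA by RT-PCR/6-FAM labelling/capillary electrophoresis; positive direction vs DMSO.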

[19] = ATG_M_32_TRANS: Attagene TRANS-FACTORIAL HepG2 Assay for M32 Transcription Factor (Internal Marker) (AID 2282984; active = hit-call score of the fitted dose curve at least 0.9, where 1 is the maximum;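 also: transcript level of a background control reporter unit measured by RT-PCR and capillary electrophoresis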); details: HepG2 Attagene TRANS M32 internal marker reporter
In short: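 Capillary electrophoresis of 6-FAM-labelled reporter fragments gives the signal; data fitted for gain over DMSO negative control. Source: HepG2 cells bearing transient multiple reporter transcription units, 24 h exposure.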

[20] = target: Bile acid receptor (Homo sapiens) (UniProt Q96RI1); assay: ATG_FXR_TRANS: Attagene TRANS-FACTORIAL HepG2 Assay for Farnesoid X Receptor (FXR) (AID 2282979; active = hit-call score of the fitted dose curve at least 0.9, where 1 is the maximum;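 also: hits raise reporter mRNA above DMSO so AC50 marks FXR activation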); details: HepG2 Attagene TRANS FXR-GAL4 reporter transcription
Bile acid receptor (Homo sapiens), sequence (Q96RI1 whole entry, looked up, the tested form may be a part): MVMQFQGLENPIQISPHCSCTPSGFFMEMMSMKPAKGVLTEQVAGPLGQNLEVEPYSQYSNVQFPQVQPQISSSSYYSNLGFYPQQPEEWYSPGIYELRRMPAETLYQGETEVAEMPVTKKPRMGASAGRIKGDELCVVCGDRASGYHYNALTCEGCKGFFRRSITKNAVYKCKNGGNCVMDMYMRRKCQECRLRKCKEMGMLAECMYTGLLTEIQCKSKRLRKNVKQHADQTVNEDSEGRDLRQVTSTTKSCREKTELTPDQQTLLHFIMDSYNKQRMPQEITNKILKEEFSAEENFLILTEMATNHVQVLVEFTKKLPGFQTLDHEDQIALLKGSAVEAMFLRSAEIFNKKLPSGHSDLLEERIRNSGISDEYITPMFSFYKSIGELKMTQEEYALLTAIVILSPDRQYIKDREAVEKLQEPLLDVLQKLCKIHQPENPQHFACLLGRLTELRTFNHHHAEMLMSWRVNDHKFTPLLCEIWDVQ
In short: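 After 24 h chemical treatment of transfected HepG2 cells, GAL4-UAS reporter transcripts driven by an exogenous FXR-GAL4 fusion were measured by RT-PCR and capillary electrophoresis. Increases over DMSO were fitted.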

Measured: AC50

Nn1cnnc1
inactive: [1] | [2] | [3] | [5] | [7] | [8] | [9] | [10] | [16] | [11] | [17] | [12] | [13] | [14] | [15]

C=CC(N)=O
active: [11] 66.5 µM | [17] 172 µM
inactive: [18] | [2] | [3] | [4] | [5] | [19] | [6] | [7] | [8] | [9] | [10] | [16] | [12] | [13] | [14] | [15]

CC(C)(c1ccccc1)c1ccc(O)cc1
active: [20] 48.9 µM | [7] 51.8 µM | [9] 49.6 µM | [10] 33.4 µM | [16] 53.1 µM and 50.4 µM | [11] 33.4 µM and 45.2 µM and 22.5 µM | [12] 57 µM | [13] 30.5 µM | [14] 31.1 µM | [15] 32.9 µM
inactive: [1] | [20] | [2] | [3] | [5] | [19] | [6] | [7] | [8] | [9] | [10] | [16] | [12]

NS(=O)(=O)C(F)(F)C(F)(F)C(F)(F)C(F)(F)C(F)(F)C(F)(F)C(F)(F)C(F)(F)F
active: [9] 44.3 µM and 37.1 µM and 50 µM | [10] 27.6 µM | [16] 60.1 µM and 253 µM | [11] 28.9 µM and 268 µM and 15.4 µM | [12] 112 µM | [13] 30.2 µM and 49.5 µM and 52.9 µM | [14] 29.9 µM and 42.3 µM and 44.1 µM | [15] 35.2 µM and 55 µM and 55.3 µM
inactive: [1] | [20] | [2] | [3] | [4] | [5] | [19] | [6] | [7] | [8] | [10] | [16] | [12]

CCOC(=O)C(O)(c1ccc(Cl)cc1)c1ccc(Cl)cc1
active: [13] 33.5 µM | [14] 31.7 µM | [15] 34.7 µM
inactive: [1] | [2] | [5] | [19] | [7] | [8] | [9] | [10] | [16] | [11] | [12]
